Screening results (PubChem BioAssay)
Compounds with a hit are over-represented: about 1.7% of the library has one in this group of screens.
HDAC3 inhib – blocks human histone deacetylase 3; recombinant HDAC3, fluorogenic peptide/trypsin coupled, fluorescence; inhibition, % at 8.3 µM; hit rate 0.15% among 320,000; in the data active means inhibition above about 26%, passing the limit was not always enough
Target sequence (O15379 whole entry, looked up): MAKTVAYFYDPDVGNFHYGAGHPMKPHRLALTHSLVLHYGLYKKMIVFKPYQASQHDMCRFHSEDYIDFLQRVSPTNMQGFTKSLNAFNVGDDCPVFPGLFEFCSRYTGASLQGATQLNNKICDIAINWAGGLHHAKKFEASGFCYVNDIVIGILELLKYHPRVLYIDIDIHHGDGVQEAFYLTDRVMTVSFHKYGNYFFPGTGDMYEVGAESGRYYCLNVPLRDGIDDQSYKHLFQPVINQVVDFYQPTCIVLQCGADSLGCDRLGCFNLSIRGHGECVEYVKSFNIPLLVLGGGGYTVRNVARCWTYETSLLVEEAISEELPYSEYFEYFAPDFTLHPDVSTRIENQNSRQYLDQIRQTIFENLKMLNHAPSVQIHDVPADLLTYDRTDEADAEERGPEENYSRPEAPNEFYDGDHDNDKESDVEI
LANA-H2B inh – blocks KSHV LANA binding to histone H2A/H2B; AID 2629; inhibition, % (no concentration beside the values); cell-free LANA-H2A/H2B peptide, fluorescence polarization; hit rate 0.6% among 320,000; in the data active means inhibition mostly above about 10%, no sharp cut-off; inactive means mostly below about 6.7%
HTR2A ag – mouse HTR2A agonism via beta-arrestin recruitment; activation, % at 7.6 µM; AID 624169; P35363; CHO-K1 mHTR2A beta-arrestin complementation, luminescence; percent of 30 µM serotonin response; hit rate 0.66% among 360,000;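 active means activation above a run cutoff, the mean activation of all tested compounds plus 3 SD, cut at about 14% in these data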
CTSL1 counter – counter-screen for PFM18AAP inhibitors: inhibitors of F. hepatica cathepsin L1. recombinant F. hepatica cathepsin L1, Z-Leu-Arg-MCA fluorescence. inhibition, % at 5.96 µM. hit rate 0.49% among 300,000;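 active means inhibition above the mean of all tested compounds plus 3 SD, set per screening campaign, cut at about 17% in these data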
Of the large screens only hits and unclear results are named; the others gave an inactive call.

CSc1nc(C(C)C)ccc1CNC(=O)CC(C)c1ccccc1 (configuration not stated)	none
CCCC(=O)N1CCC1(C)C(=O)NS(=O)(=O)c1ccc(C)cc1 (configuration not stated)	none (no result: HDAC3 inhib, LANA-H2B inh, CTSL1 counter)
COc1ccc(N2C(=O)CSC2c2ccccc2[N+](=O)[O-])cc1 (configuration not stated)	LANA-H2B inh active
CCc1nc2ccccc2[nH]c1=O	LANA-H2B inh 27
COc1ccc(C(=O)NCC(=O)N/N=C/c2ccc(C)o2)cc1OC	HDAC3 inhib 56
O=C(c1ccc(S(=O)(=O)Nc2ccccc2Cl)cc1)N1CCCC1	none (no result: CTSL1 counter)
COc1cccc(OCc2cc(C(=O)N3CCN(c4ccccc4OC)CC3)no2)c1	none
CC1CCCC(NC(=O)c2cccc(S(=O)(=O)N3CCN(c4ccccc4)CC3)c2)C1C (configuration not stated)	none
Cc1ccc(F)c([C@H]2[C@@H]3C=CCC[C@@]3(C)C(=O)N2Cc2ccccc2)c1	none
O=C(NN1C(=O)/C(=C/c2ccc(O)cc2)SC1=S)c1ccccc1O	none
C=CC[C@@H](CC(=O)NCCO)C(=O)N[C@H](C)COC(=O)[C@@H](CC=C)Cc1ccc(F)cc1	none (no result: CTSL1 counter)
CC(=O)N1c2ccc(S(=O)(=O)N3CCC(C(=O)Nc4cccc(C(F)(F)F)c4)CC3)cc2CC1C (configuration not stated)	none
C/C(=N/Nc1nc(C)c(C)s1)c1cccc([N+](=O)[O-])c1	CTSL1 counter 89.6
C=CC[C@H](CC(=O)NCCO)C(=O)N[C@H](C)COC(=O)[C@@H](CC=C)Cc1ccc(F)cc1	LANA-H2B inh 14 (no result: CTSL1 counter)
Cc1onc(-c2ccccc2)c1C(=O)N1CCN(c2ccc([N+](=O)[O-])cc2)CC1	LANA-H2B inh 16
O=C(CCn1ccc2cc(S(=O)(=O)N3CCCC3)ccc21)NCCc1ccccc1	none
CN(Cc1ccco1)C(=O)c1cc2c(s1)-c1ccc(Cl)cc1S(=O)(=O)C2	none
COc1ccc(NC(=O)CN2C(=O)C(=O)N(C3CCCC3)C2=O)c(OC)c1	none (no result: CTSL1 counter)
O=C(NCCCN1CCCC1=O)c1ccc(NS(=O)(=O)c2ccc(F)cc2)cc1	none (no result: CTSL1 counter)
COc1ccccc1C#Cc1cnc2c(c1)C(=O)N([C@H](C)CO)C[C@H](C)[C@@H](CN(C)S(=O)(=O)c1cn(C)cn1)O2	none (no result: HDAC3 inhib, LANA-H2B inh, CTSL1 counter)
Nc1nc(N)nc(-c2cc(C(F)(F)F)ccc2Cl)n1	HDAC3 inhib 28
COc1cc(C(=O)Nc2ccc(C)cn2)c([N+](=O)[O-])cc1OC	none
CCC(C)[C@H](NC(=O)[C@@H]1CSC2c3ccccc3C(=O)N21)C(=O)NCc1ccco1 (some centres not stated)	CTSL1 counter 81
CCC(C)C(NC(=O)C1CCC(C)CC1)C(=O)NCc1ccco1 (configuration not stated)	none
NS(=O)(=O)c1cc2c(cc1Cl)NC=NS2(=O)=O	LANA-H2B inh 13
Cc1occc1C(=O)Nc1nnc(C(F)(F)F)s1	none
CCN(CC)CCCN1C(=O)C(=O)/C(=C(/O)c2ccccc2)C1c1cc(OC)ccc1OC (configuration not stated)	LANA-H2B inh 17.4
COc1ccc(-c2ccc(CN3C(C(C)C)C(=O)N(Cc4cn(Cc5ccco5)nn4)CCS3(=O)=O)cc2)cc1OC (configuration not stated)	none (no result: HDAC3 inhib, LANA-H2B inh, CTSL1 counter)
Cc1nc2ccc(C(=O)OCC(=O)N(C)c3ccccc3)cc2nc1C	none (no result: HDAC3 inhib, LANA-H2B inh, CTSL1 counter)
O=C(O)CCCNc1cc(N2CCC3(CC2)OCCO3)c2noc3c2c1C(=O)c1ccccc1-3	LANA-H2B inh 37.6 (no result: HTR2A ag)
Cc1ccc(Nc2nnc(SCC(=O)c3c(N)n(C4CC4)c(=O)[nH]c3=O)s2)cc1C	LANA-H2B inh active (no result: CTSL1 counter)
CC(C)CN1CCN(CCCOC(=O)Nc2cccc3ccccc23)CC1C (configuration not stated)	none (no result: HDAC3 inhib, LANA-H2B inh, CTSL1 counter)
Cc1ccccc1-c1coc2cc(O)ccc2c1=O	CTSL1 counter 23
COc1ccccc1NC(=O)c1ccc[n+]([O-])c1	none
O=C(CN1CCN(C(C(=O)Nc2ccc(Cl)cc2C(F)(F)F)c2ccccc2)CC1)NC1CC1 (configuration not stated)	none (no result: CTSL1 counter)
O=C(c1cc(Cl)nc2ccccc12)N1CCN(Cc2ccc3c(c2)OCO3)CC1	LANA-H2B inh 21 (no result: CTSL1 counter)
Cc1ccc(NC2=C(Cl)C(=O)OC2OC(=O)c2ccco2)c(C)c1 (configuration not stated)	CTSL1 counter 48
Cc1ccc(C2(c3ccccc3)NC(=O)N(CC(=O)NC3(C#N)CCCC3)C2=O)cc1C (configuration not stated)	LANA-H2B inh active (no result: CTSL1 counter)
O=C(Nc1ccccc1)OCc1cc(-c2ccccc2Cl)on1	LANA-H2B inh 31
CCOC(=O)C1=CCC2C(=O)N(C)C(=O)C12 (configuration not stated)	none (no result: HDAC3 inhib, LANA-H2B inh, CTSL1 counter)
O=C(/C=C/c1cccs1)Nc1nncs1	LANA-H2B inh 15
COc1cccc(NC(=O)CN(C)C(=O)CC(NC(=O)c2ccccc2Cl)c2ccccc2)c1 (configuration not stated)	none (no result: CTSL1 counter)
Cc1ccc(C)c(S(=O)(=O)N2C(=S)NC(=O)C2C(C)C)c1 (configuration not stated)	CTSL1 counter 17
COCCN1C(=O)CCC1(C)c1nnnn1-c1ccc2ccccc2c1 (configuration not stated)	none (no result: HDAC3 inhib, LANA-H2B inh, CTSL1 counter)
COCCN(C(=O)c1ccc2c(c1)C(=O)N(c1ccccc1Cl)C2=O)c1c(N)n(CC(C)C)c(=O)[nH]c1=O	none (no result: HDAC3 inhib, LANA-H2B inh, CTSL1 counter)
CC(NCC(=O)Nc1cc(S(=O)(=O)N2CCOCC2)ccc1Cl)c1ccc(Cl)cc1Cl (configuration not stated)	none
O=C(CNC(=O)c1cccc(Cl)c1)Nc1ccc(F)c(F)c1F	none
CC1=NN(c2ccccc2)C(=O)/C1=C\c1ccc(Oc2ccc([N+](=O)[O-])cc2[N+](=O)[O-])cc1	LANA-H2B inh 22
COc1cccc(-c2nc(-c3ccccc3)c3ccc(Cl)cc3n2)c1	none (no result: HDAC3 inhib, LANA-H2B inh, CTSL1 counter)
CCC(=O)N1CCCc2cc(S(=O)(=O)N3CCN(c4ncccn4)CC3)ccc21	HTR2A ag 21.4
CCOC(=O)C1(Cc2cccc(Cl)c2)CCCN(C(=O)c2ccoc2C)C1 (configuration not stated)	LANA-H2B inh 95.3 (no result: CTSL1 counter)
Cc1ccc(S(=O)(=O)N2CCC(C(=O)NCc3ccccc3Cl)CC2)cc1	LANA-H2B inh 93.3
N#Cc1nc(COc2ccc(Cl)cc2)oc1N1CCCCCC1	CTSL1 counter 60
C=CC[C@@H](CC(=O)N[C@H](CO)Cc1ccccc1)C(=O)N[C@@H](COC(=O)[C@@H](CC=C)Cc1ccc(F)cc1)Cc1ccccc1	LANA-H2B inh 175 (no result: CTSL1 counter)
O=C(O)CSc1nc(C(F)(F)F)cc(=O)n1-c1ccccc1	HTR2A ag 17
O=c1c(/C=C(\O)c2ccc(F)cc2)nc2ccccc2n1-c1ccccc1	LANA-H2B inh -3.4
COC(=O)c1cc(NC(=O)c2cc3ccccc3o2)cc(C(=O)OC)c1	LANA-H2B inh 16
O=C(NCC1CCCO1)C1CCN(S(=O)(=O)c2cc(Cl)ccc2Cl)CC1 (configuration not stated)	LANA-H2B inh 13
C[C@H]1CN=C(N(C)C)N1CCc1ccc(F)cc1	none
COc1ccccc1C(=O)NC(=S)/C=C1/N(C)c2ccccc2C1(C)C	CTSL1 counter 19 (no result: HDAC3 inhib, LANA-H2B inh)
O=C(Nc1sc2c(c1C(=O)N1CCOCC1)CCCCC2)c1cccnc1	CTSL1 counter 19
Cc1ccc(-c2cc(N)nc(-c3ccccc3)c2)cc1	LANA-H2B inh 31
